Data reported in PubChem BioAssay AID1159580 (chemical genetic matrix, 2015).
Out of some 5,500 compounds screened, about 2,000 (36%) were called active. Not shown: some 18% with an inconclusive outcome. Rule as the data show it: active = normalized growth mostly below about 0.91 (no sharp cut-off); inconclusive = no clear call, values can overlap the other calls; inactive = mostly above about 0.92. The list shows a part of the results.

Assay: chemical genetic growth profiling, strain panel (AID 1159580);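 also: tested at 20 µM; growth read once vehicle control cultures reached saturation at 30 °C; 1 = growth at the plate median or of vehicle wells; lower values mean less growth of the strain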
Conditions: S. cerevisiae deletion strains, growth OD

Measured: normalized growth

COc1cc(N)c(Cl)cc1C(=O)NC1CCN(Cc2ccccc2)CC1
inactive: locus YAL013W, strain DEP1, hits give low values 0.997 | locus YAL021C, strain ccr4, hits give low values 1 | locus YAL026C, strain drs2, hits give low values 1 | locus YAL030W, strain snc1, hits give low values 1 | locus YBL061C, strain skt5, hits give low values 0.997 | locus YBR009C, strain hhf1, hits give low values 0.999 | locus YBR021W, strain FUR4, hits give low values 1.07 | locus YBR023C, strain chs3, hits give low values 0.995 | locus YBR171W, strain sec66, hits give low values 0.999 | locus YBR229C, strain ROT2, hits give low values 0.988 | locus YBR231C, strain swc5, hits give low values 1 | locus YBR279W, strain paf1, hits give low values 0.999 | locus YCL011C, strain gbp2, hits give low values 0.994 | locus YCL016C, strain dcc1, hits give low values 1 | locus YCL029C, strain bik1, hits give low values 0.962 | locus YCL061C, strain MRC1, hits give low values 0.984 | locus YCL069W, strain vba3, hits give low values 0.993 | locus YCR088W, strain abp1, hits give low values 0.993 | locus YDL005C, strain med2, hits give low values 0.996 | locus YDL035C, strain GPR1, hits give low values 1 | locus YDL040C, strain nat1, hits give low values 0.992 | locus YDL074C, strain BRE1, hits give low values 0.97 | locus YDL101C, strain DUN1, hits give low values 0.981 | locus YDL134C, strain PPH21, hits give low values 0.999 | locus YDL185W, strain tfp1, hits give low values 0.954 | locus YDL192W, strain arf1, hits give low values 0.992 | locus YDR001C, strain nth1, hits give low values 0.999 | locus YDR069C, strain doa4, hits give low values 0.992 | locus YDR101C, strain arx1, hits give low values 0.982 | locus YDR137W, strain rgp1, hits give low values 1.01 | locus YDR150W, strain NUM1, hits give low values 0.987 | locus YDR159W, strain sac3, hits give low values 1 | locus YDR162C, strain NBP2, hits give low values 0.996 | locus YDR195W, strain ref2 0.986 | locus YDR297W, strain sur2, hits give low values 0.994 | locus YDR318W, strain mcm21, hits give low values 0.981 | locus YDR334W, strain swr1, hits give low values 0.998 | locus YDR335W, strain msn5, hits give low values 0.986 | locus YDR388W, hits give low values 0.993 | locus YDR392W, strain spt3, hits give low values 0.995 | locus YDR502C, strain sam2, hits give low values 1.01 | locus YEL003W, strain gim4, hits give low values 0.999 | locus YEL037C, strain rad23, hits give low values 0.996 | locus YEL061C, strain CIN8 (second series), hits give low values 0.998 | locus YEL061C, strain CIN8, hits give low values 0.995 | locus YER015W, strain faa2, hits give low values 1 | locus YER016W, strain bim1, hits give low values 0.994 | locus YER110C, hits give low values 0.995 | locus YER111C, strain swi4, hits give low values 0.991 | locus YER155C, strain BEM2 (second series), hits give low values 0.988 | locus YER155C, strain BEM2, hits give low values 0.982 | locus YER167W, strain BCK2, hits give low values 0.996 | locus YFR010W, strain ubp6, hits give low values 0.999 | locus YGL078C, strain dbp3, hits give low values 0.996 | locus YGL086W, strain mad1, hits give low values 1 | locus YGL167C, strain pmr1, hits give low values 1 | locus YGL173C, strain kem1, hits give low values 0.998 | locus YGL227W, strain vid30, hits give low values 0.998 | locus YGL240W, strain doc1, hits give low values 0.997 | locus YGL248W, strain PDE1, hits give low values 1 | locus YGL253W, strain hxk2, hits give low values 0.992 | locus YGR078C, strain PAC10, hits give low values 0.982 | locus YGR135W, strain pre9, hits give low values 0.998 | locus YGR229C, strain SMI1, hits give low values 1.02 | locus YGR252W, strain gcn5, hits give low values 1.15 | locus YHR013C, strain ard1, hits give low values 0.996 | locus YHR027C, strain rpn1, hits give low values 1 | locus YHR030C, strain SLT2, hits give low values 0.996 | locus YHR079C, strain IRE1 (second series), hits give low values 0.977 | locus YHR094C, strain hxt1, hits give low values 0.974 | locus YHR129C, strain ARP1, hits give low values 0.993 | locus YHR142W, strain chs7, hits give low values 0.993 | locus YHR200W, strain rpn10, hits give low values 0.989 | locus YIL066C, strain RNR3, hits give low values 0.98 | locus YIL073C, strain SPO22, hits give low values 0.997 | locus YIL125W, strain kgd1, hits give low values 0.997 | locus YIR030C, strain dcg1, hits give low values 0.988 | locus YJL092W, strain hpr5, hits give low values 0.987 | locus YJL095W, strain BCK1 (second series), hits give low values 0.998 | locus YJL095W, strain BCK1, hits give low values 0.999 | locus YJL115W, strain asf1, hits give low values 0.987 | locus YJL129C, strain trk1, hits give low values 0.992 | locus YJL134W, strain LCB3, hits give low values 0.998 | locus YJL154C, strain vps35, hits give low values 1 | locus YJL164C, strain tpk1, hits give low values 1 | locus YJL166W, strain qcr8, hits give low values 0.996 | locus YJL168C, strain set2, hits give low values 0.99 | locus YJL187C, strain SWE1 (second series), hits give low values 0.966 | locus YJL187C, strain SWE1, hits give low values 0.99
